Source: ChEMBL document CHEMBL3988442, “University of Dundee, Small-Polar-MMV Screening Library” (2021)
For some of these results: Measured potencies and affinities stand elsewhere.

Key:
Set-up in all cases: scale not given: direction of the effect not stated beside the values
[1] = target: Protein translocase subunit SecA (Escherichia coli (strain K12)) (UniProt P10408); experiment: Assay to Identify E. coli SecA ATPase Inhibitors; format: functional; conditions: 30 µM
[2] = target: T1, Ubiquitin-activating enzyme e1, putative (Leishmania donovani (strain BPK282A1)) (UniProt E9BSI1); experiment: Leishmania donovani Ubiquitin Activating Enzyme (LdE1); format: functional; conditions: 30 µM
T1 sequence (whole entry): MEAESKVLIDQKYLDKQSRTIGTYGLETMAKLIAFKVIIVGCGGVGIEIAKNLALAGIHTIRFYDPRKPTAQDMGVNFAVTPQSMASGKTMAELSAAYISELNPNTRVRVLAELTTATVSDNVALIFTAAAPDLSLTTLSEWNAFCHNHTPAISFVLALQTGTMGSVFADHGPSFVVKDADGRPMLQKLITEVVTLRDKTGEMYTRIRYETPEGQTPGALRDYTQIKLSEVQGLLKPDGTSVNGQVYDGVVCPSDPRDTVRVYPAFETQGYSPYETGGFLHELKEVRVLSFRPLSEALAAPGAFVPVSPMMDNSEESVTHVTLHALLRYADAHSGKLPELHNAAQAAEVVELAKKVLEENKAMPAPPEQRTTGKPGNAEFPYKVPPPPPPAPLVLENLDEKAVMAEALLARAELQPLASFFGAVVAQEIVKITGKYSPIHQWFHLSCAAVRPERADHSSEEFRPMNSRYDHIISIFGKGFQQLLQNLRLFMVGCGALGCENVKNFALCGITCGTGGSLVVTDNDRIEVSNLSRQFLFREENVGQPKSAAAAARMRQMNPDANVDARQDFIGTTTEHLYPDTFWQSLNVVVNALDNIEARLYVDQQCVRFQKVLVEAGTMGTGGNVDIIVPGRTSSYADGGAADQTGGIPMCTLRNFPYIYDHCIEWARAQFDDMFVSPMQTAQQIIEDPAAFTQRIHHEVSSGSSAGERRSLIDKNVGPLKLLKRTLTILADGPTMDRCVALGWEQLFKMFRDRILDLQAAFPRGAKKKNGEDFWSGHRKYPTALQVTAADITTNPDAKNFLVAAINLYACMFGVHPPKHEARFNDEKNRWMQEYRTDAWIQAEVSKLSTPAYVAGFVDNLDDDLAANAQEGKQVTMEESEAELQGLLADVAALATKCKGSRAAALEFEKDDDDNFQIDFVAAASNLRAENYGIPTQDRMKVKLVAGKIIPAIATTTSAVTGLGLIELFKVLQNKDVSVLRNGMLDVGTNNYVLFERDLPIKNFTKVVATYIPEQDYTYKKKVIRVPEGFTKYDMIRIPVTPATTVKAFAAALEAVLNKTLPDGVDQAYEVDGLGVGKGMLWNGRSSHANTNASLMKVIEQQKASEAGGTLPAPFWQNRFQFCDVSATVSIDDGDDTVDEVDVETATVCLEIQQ

[3] = target: T2, Aspartate--tRNA(Asp/Asn) ligase (Mycobacterium tuberculosis (strain ATCC 25618 / H37Rv)) (UniProt P9WFW3); experiment: Assay for Asp RNA synthetase-1 from Mycobacterium tuberculosis; format: functional; conditions: 30 µM; also: in the data most compounds retested in dose-response had high values
T2 sequence (whole entry): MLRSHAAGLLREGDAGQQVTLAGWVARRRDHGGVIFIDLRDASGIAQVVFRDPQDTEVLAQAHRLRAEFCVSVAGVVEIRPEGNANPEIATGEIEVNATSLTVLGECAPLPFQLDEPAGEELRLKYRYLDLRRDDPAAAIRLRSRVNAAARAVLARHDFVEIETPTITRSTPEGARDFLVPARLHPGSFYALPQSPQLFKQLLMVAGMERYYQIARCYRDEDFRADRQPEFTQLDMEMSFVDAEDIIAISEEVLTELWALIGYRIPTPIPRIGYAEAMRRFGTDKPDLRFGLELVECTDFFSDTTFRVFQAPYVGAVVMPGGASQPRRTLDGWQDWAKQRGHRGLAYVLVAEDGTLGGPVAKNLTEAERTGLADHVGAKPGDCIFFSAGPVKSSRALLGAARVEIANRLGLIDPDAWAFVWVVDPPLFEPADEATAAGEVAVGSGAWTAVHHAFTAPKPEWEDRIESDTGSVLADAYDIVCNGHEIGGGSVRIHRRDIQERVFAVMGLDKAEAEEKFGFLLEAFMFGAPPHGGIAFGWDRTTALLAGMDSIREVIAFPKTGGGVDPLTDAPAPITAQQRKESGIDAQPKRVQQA

[4] = target: AMP-activated protein kinase, AMPK (Homo sapiens) (UniProt P54646+O43741+P54619+Q9UGJ0+Q9Y478+Q13131+Q9UGI9); experiment: AMP-dependent Kinase enzyme assay. An in vitro enzyme assay that detects ADP turnover that is directly proportional to AMPK activity. This uses naive AMPK that is activated during the assay with MK-8722; format: functional; conditions: 30 µM
[5] = target: Sialic acid-binding Ig-like lectin 9 (Homo sapiens) (UniProt Q9Y336); experiment: Hs-Siglec9 ALPHAscreen SOP 20170721; conditions: 10 µM
Trypanosoma cruzi = experiment: Trypanosoma cruzi phosphomannomutase and mannose-1-phosphate guanylyltransferase assay; format: functional; conditions: 10 µM
[6] = target: T3, Arginase-2, mitochondrial (Homo sapiens) (UniProt P78540); experiment: in vitro enzyme assay to detect the production of urea directly proportional to the activity of Arginase II; format: functional; conditions: 33.3 µM; also: in the data most compounds retested in dose-response had high values
T3 sequence (whole entry): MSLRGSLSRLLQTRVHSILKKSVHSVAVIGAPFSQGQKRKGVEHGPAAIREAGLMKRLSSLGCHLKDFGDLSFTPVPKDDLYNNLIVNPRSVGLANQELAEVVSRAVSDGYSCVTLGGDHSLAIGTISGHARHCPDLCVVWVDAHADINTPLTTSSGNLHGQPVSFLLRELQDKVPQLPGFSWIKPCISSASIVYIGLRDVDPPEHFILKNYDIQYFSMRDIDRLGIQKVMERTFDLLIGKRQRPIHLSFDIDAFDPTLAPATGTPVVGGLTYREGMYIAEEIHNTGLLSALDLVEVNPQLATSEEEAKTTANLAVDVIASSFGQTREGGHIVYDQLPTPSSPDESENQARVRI

[7] = target: T4, Proteasome subunit beta (Trypanosoma cruzi) (UniProt O96673); experiment: Trypanosoma cruzi proteasome chymotrypsin-like activity (TcProtChymo) assay.; also: in the data most compounds retested in dose-response had high values; format: functional; conditions: 9.37 µM
T4 sequence (whole entry): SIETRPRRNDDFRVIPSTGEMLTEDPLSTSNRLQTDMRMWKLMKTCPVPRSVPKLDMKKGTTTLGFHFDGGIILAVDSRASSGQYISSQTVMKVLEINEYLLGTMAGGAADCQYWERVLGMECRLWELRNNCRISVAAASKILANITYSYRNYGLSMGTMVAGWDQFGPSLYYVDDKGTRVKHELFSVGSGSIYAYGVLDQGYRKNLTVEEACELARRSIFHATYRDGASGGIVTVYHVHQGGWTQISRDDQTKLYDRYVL

Homo sapiens = organism: Homo sapiens; experiment: To identify inhibition of the IFN signalling (Jak-Stat) pathway via expression of an eGFP reporter gene under the control of an IFN-stimulated response element (ISRE) containing MxA promoter.; format: functional; conditions: 30 µM
[8] = target: Shiga toxin 2 (Escherichia coli O157:H7) (UniProt P09385+P09386); experiment: E. coli 0.157:H7 Shiga Toxin SOP - stx2 screening assay; format: functional; conditions: 30 µM
[9] = target: T5, Tyrosyl-tRNA synthetase, putative (Trypanosoma cruzi (strain CL Brener)) (UniProt Q4DSP6); experiment: Trypanosoma cruzi tyrosyl tRNA synthetase (TcYRS) _High Tyrosine SOP; format: functional; conditions: 30 µM; also: in the data most compounds retested in dose-response had high values
T5 sequence (whole entry): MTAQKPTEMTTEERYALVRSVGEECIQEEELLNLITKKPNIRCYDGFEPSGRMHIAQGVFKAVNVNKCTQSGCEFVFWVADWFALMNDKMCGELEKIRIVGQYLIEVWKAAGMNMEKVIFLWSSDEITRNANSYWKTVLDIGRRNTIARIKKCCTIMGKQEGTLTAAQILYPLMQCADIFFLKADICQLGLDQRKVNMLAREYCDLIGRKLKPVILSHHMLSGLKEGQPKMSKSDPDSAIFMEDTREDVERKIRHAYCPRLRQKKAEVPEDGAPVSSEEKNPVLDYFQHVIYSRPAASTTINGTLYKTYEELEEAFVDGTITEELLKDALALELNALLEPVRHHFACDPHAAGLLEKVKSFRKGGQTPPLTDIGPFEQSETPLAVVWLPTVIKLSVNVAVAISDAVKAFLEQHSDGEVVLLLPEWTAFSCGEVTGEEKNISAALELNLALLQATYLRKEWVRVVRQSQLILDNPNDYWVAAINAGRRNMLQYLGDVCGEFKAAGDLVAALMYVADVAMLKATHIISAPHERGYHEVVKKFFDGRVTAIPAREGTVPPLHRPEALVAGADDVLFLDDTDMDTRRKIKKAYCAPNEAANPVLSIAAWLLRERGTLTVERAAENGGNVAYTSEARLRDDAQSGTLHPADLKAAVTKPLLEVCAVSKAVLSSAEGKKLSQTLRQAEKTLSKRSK

[10] = target: T5, Tyrosyl-tRNA synthetase, putative (Trypanosoma cruzi (strain CL Brener)); experiment: Trypanosoma cruzi tyrosyl tRNA synthetase (TcYRS) SOP; format: functional; conditions: 30 µM
[11] = target: Chromo domain-containing protein 1 (Saccharomyces cerevisiae (strain ATCC 204508 / S288c) (Baker's yeast)) (UniProt P32657); experiment: ScCHD-1 Enzyme Inhibition Assay; format: functional; conditions: 30 µM; also: in the data most compounds retested in dose-response had high values
Chain of Chromo domain-containing protein 1 (Saccharomyces cerevisiae (strain ATCC 204508 / S288c) (Baker's yeast)) (P32657 whole entry, the tested form may be a part): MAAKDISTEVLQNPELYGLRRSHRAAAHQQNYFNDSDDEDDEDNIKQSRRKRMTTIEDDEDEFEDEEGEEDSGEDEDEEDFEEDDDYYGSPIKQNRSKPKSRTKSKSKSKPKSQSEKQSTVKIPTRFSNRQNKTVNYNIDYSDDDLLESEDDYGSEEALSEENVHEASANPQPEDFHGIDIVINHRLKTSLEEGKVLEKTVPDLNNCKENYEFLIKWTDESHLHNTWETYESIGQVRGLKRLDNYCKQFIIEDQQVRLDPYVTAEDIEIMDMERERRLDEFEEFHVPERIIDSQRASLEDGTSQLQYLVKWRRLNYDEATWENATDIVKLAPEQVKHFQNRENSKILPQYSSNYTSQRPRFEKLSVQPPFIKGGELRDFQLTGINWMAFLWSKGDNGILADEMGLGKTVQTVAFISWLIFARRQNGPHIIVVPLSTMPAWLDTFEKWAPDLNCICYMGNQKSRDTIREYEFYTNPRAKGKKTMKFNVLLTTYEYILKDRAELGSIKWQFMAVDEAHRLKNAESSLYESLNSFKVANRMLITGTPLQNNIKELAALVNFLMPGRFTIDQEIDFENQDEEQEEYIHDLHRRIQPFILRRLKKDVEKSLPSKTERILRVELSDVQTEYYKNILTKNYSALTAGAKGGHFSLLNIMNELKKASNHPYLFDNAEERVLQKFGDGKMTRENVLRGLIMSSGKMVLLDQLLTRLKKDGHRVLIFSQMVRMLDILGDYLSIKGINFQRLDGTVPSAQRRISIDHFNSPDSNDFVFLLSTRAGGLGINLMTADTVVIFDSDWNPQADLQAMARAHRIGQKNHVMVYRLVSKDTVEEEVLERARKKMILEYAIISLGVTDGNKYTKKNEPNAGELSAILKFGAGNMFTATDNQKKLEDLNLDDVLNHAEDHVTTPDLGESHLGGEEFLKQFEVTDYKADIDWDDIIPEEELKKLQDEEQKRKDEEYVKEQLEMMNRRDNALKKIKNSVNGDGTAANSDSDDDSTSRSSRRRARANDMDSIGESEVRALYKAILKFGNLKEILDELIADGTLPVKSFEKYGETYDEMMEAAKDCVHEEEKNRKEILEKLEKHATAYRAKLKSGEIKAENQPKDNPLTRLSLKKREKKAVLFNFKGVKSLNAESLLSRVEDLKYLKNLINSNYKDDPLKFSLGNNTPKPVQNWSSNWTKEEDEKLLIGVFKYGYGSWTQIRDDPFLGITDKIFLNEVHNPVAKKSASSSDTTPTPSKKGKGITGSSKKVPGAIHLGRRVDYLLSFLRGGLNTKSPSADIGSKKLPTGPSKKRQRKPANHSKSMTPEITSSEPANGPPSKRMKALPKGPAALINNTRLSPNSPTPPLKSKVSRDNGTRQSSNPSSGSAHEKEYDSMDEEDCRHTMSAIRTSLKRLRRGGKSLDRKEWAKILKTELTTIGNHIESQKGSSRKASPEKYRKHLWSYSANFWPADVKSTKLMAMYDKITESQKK

Chain of Protein translocase subunit SecA (Escherichia coli (strain K12)) (P10408 whole entry): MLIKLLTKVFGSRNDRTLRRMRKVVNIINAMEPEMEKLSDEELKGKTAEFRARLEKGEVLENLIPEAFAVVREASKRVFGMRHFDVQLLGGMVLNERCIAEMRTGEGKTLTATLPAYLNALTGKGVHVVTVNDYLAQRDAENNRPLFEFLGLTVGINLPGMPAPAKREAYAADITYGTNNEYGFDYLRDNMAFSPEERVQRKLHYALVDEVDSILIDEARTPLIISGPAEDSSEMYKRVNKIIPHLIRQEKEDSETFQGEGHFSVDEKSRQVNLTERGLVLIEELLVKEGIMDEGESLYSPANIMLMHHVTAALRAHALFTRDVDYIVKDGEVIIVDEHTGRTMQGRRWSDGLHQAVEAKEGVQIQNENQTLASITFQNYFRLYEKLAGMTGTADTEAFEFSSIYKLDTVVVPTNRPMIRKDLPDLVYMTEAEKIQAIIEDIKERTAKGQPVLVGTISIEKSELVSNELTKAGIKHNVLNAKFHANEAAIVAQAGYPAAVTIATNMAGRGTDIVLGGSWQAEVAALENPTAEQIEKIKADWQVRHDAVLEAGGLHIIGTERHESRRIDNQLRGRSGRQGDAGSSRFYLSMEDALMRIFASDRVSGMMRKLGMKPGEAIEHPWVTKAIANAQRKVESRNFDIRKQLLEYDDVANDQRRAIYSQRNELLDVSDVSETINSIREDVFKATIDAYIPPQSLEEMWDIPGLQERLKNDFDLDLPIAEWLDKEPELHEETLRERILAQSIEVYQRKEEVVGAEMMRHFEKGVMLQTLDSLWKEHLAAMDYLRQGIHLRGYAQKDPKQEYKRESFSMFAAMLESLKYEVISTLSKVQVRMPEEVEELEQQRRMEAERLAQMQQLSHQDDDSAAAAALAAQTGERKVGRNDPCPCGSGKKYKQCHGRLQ
Chain of Sialic acid-binding Ig-like lectin 9 (Homo sapiens) (Q9Y336 whole entry): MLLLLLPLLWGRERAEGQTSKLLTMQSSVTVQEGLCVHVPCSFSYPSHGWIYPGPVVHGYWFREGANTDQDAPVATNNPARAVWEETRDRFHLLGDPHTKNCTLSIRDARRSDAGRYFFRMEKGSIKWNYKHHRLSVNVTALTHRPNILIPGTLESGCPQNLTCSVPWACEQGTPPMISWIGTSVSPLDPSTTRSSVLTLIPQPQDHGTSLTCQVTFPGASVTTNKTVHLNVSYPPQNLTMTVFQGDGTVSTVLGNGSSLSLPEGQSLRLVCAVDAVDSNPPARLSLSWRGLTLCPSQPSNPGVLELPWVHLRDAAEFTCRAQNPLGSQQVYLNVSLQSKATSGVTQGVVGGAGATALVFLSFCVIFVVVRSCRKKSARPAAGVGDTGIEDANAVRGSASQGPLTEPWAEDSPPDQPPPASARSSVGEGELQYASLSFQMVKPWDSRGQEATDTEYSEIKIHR

Compound	Percent Effect [1]	Percent Effect [2]	Percent Effect [3]	Percent Effect [4]	Percent Effect [5]	Percent Effect (Trypanosoma cruzi)	Percent Effect [6]	Percent Effect [7]	Percent Effect (Homo sapiens)	Percent Effect [8]	Percent Effect [9]	Percent Effect [10]	Percent Effect [11]
Cc1cc(CN2C[C@@H]3COC[C@]3(CNC(=O)c3ccno3)C2)no1	-5.72%	2.7%	6.65%	2.65%	4.53%	0.293%	8.6%	13.1%	-16.8%	-2.33%	3.24%	5.13%	1.22%
Cc1cc(CN2CC[C@H]3OCC[C@@]3(C(=O)NC(C)C)C2)no1	-1.37%	15.6%	0.364%	0.843%	5.07%	0.888%	4.52%	10.4%	16.3%	-28.2%	5.29%	11.5%	-5.46%
CCn1cc(CN2CCCN(C(=O)Cc3ccc(C)nc3)CC2)cn1	-6.08%	10.4%	-1.87%	0.798%	5.82%	6.76%	-3.58%	5.09%	-17.1%	1.69%	-1.91%	9.41%	-14.6%
COCCN1C[C@@H]2[C@@H](OC)CCN(Cc3cccc(C)n3)[C@@H]2C1	-1.97%	11%	-0.137%	-7.2%	9.07%	6.75%	-2%	12.1%	-7.05%	-22.1%	7.29%	13.6%	-5.26%
c1cncc(OC[C@]23COC[C@H]2CN(Cc2cccs2)C3)c1	-3.94%	5.41%	4.12%	0.208%	-2.85%	-2.34%	-0.417%	6.85%	11.9%	-3%	6.93%	15.8%	4.29%
CS(=O)(=O)N1CCC(C(=O)N2CCC3(CC2)OCCCO3)CC1	-4.7%	20.8%	3.34%	-4.81%	-12.3%	5.23%	3.23%	12.2%	14.4%	-32.1%	6.35%	21.8%	-10.8%
CC(C)CN1CCC2(C1)CN(c1ncccn1)C2	-1.21%	13.3%	3.02%	6.7%	-5.1%	-3.15%	-3.03%	10.3%	5.15%	-15.1%	5.32%	11.5%	-4.75%
